The list is not random: actives were taken first. Their share in the collection is about 2%.
FUS suppressor = suppressors of FUS proteinopathy in yeast | S. cerevisiae FUS-expressing, growth rescue, OD600, 24 h | Potency, µM (doses to about 76.6 µM), actives largely listed as activators | 0.24% of 390,000 active; note: nearly all actives have a fitted effect of over 55% in size
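Restored growth of FUS-toxic S. cerevisiae, read as 600 nm absorbance after 24 h at 30C in galactose medium (starting OD 0.005). Controls CP55940 and DMSO.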
Abeta rescue = A-beta toxicity reversal in yeast | 0.063% of 410,000 active | yeast expressing A-beta42, growth rescue, OD600, 48 h; response scale: 0% DMSO, 100% iron-clioquinol control | AID 1347071 | Potency, µM (titrated, usually from 46.1 µM), hits mostly activators; note: nearly all actives have a fitted effect of over 55% in size
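Growth rescue measured by 600 nm absorbance after 48 h yeast culture at 30 C with compound. Values normalized between DMSO and an equimolar ferric chloride plus clioquinol control.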
GRP78 ERSR act = induces the endoplasmic reticulum stress response in human glioma cells | U87-MG GRP78 promoter luciferase reporter, 16 h | Potency, µM, actives largely listed as activators | 0.02% of 420,000 active; note: series mostly up to about 76 µM; nearly all actives have a fitted effect of over 35% in size
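Stably transfected U87-MG glioma cells carrying a GRP78-based luciferase sensor; 16 h compound incubation. Luminescence end-point read 10 min after Bright-Glo addition at room temperature.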
aSyn yeast inh = inhibitors of alpha-synuclein toxicity in yeast. Potency, µM (series often up to 46.1 µM), hits mostly activators. Yeast expressing alpha-synuclein, growth rescue, BacTiter-Glo, 24 h. 0.14% of 370,000 active; note: nearly all actives have a fitted effect of over 65% in size
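Readout is rescue of growth in alpha-synuclein-expressing yeast, so inhibitors of toxicity appear as activators. Growth after 24 hr at 30 deg C in galactose medium is quantified by luminescence.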
MBNL1 CUG block = blocks human MBNL1 binding to CUG repeat RNA | TR-FRET MBNL1-His/biotin-(CUG)12 binding, 665/545 ratio | Potency, µM (series often up to 57.5 µM), actives largely listed as inhibitors | 0.036% of 280,000 active | Q9NR56; active = well fitted inhibition curve with a large enough effect in the signal ratio, with a control signal flat, not every such curve was filed as active; inconclusive = small, poorly fitted or top-dose-only effect, or effect the other way, or a change in a side signal; inactive = no such curve, though single readings can be large or run the other way; the % refers to the signal ratio
Target sequence (Q9NR56 whole entry, looked up): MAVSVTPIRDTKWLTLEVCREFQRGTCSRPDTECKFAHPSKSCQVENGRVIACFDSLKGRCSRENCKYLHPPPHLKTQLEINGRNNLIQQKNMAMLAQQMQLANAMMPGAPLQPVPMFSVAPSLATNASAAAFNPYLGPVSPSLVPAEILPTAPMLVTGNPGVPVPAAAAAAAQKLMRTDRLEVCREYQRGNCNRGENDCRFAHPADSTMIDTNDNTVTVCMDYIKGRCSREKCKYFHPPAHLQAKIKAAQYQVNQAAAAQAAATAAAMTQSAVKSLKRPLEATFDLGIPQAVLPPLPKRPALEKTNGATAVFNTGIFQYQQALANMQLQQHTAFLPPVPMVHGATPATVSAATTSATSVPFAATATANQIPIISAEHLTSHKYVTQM
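TR-FRET readout: Ex 340 nm, 665/545 nm emission ratio, normalized to buffer-only (basal) and MBNL1-(CUG)12 controls. Complex of MBNL1-His with Biotin-(CUG)12, compounds 92 nM–58 uM, incubated 60 min at room temperature.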
TDP-43 yeast inh = inhibitors of TDP-43 toxicity in yeast; Potency, µM (highest dose often 46.1 µM), actives largely listed as activators; TDP-43 expressing yeast growth rescue, BacTiter-Glo, 24 h; 1.8% of 410,000 active; note: nearly all actives have a fitted effect of over 50% in size
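Readout is BacTiter-Glo luminescence of cell growth, so inhibitors register as activators. TDP-43-expressing yeast at OD600=0.02 in galactose medium, after raffinose pregrowth to mid-log, were incubated with compound for 24 hr at 30 deg C.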
Numbers stand for hits; i = inactive; ? = inconclusive; nt = no result shown; [ ] = another dose, or the depositor's remark. Unless noted, calls come from the whole dose curve; as a rule, active = well fitted curve in the direction sought with a large enough effect; inconclusive = small, poorly fitted or top-dose-only effect, or another doubt; inactive = no such curve, though single readings can be large; an effect the other way counts as inactive or inconclusive.

SMILES | FUS suppressor | Abeta rescue | GRP78 ERSR act | aSyn yeast inh | MBNL1 CUG block | TDP-43 yeast inh
CC(C)(C)OC(=O)N1CCC(NC(=O)c2nc[nH]c2C(=O)NC2CCN(C(=O)OC(C)(C)C)CC2)CC1 | 11.2µM | i | i | i | nt | i
O=[N+]([O-])c1ccc(SNc2ccccc2)c([N+](=O)[O-])c1 | nt | i | i | i | nt | ?
CCN(C(=O)CSc1ccc2ccccc2n1)C1CCCCC1 | nt | i | i | i | nt | 22µM
OC(c1ccc(F)c(F)c1)c1nc(-c2csc3ccccc23)cs1 (configuration not stated) | i | i | i | i | nt | 16µM
c1ccc(Cn2ncc3c(Nc4ccccc4)ncnc32)cc1 | i | i | i | i | i | 12.6µM
CCC(C(=O)Nc1ccccc1N1CCCC1)c1cccc(OC)c1 (configuration not stated) | i | nt | nt | nt | nt | nt
C=CCOC(=O)c1cn(CC)c2nc(C)ccc2c1=O | i | i | i | i | i | ?
COc1ccc(CCNC(=O)CCN2C(=O)COc3ccc(C)cc32)cc1OC | ? | i | i | i | i | 8.9µM
CC(C)(C)n1ncc2c(=O)n(Cc3ccc(F)cc3Cl)cnc21 | nt | nt | i | nt | nt | nt
CCn1c2ccccc2c2cc(NC(=O)COC(=O)c3cccc(F)c3F)ccc21 | i | nt | nt | nt | nt | nt
CCCC(=O)N1CCC[C@]2(CC[C@@H](CCC(C)=O)O2)C1 | i | nt | nt | nt | nt | nt
CCn1c(-c2cccc(Br)c2)n[nH]c1=S | i | i | i | i | i | 20µM
CCCOC(=O)c1ccc(-c2ccc(C=O)o2)cc1 | i | i | i | i | ? | i
O=C(CN1CCSc2ccccc21)NCc1ccccc1F | i | i | i | i | nt | 13µM
CCCCN(CCC(=O)O)c1ccc(/C=C/c2ccnc3ccccc23)cc1 | nt | nt | i | nt | nt | nt
CCC(C)(C)n1nnnc1C(c1cc2cc(C)cc(C)c2[nH]c1=O)N1CCCC1 (configuration not stated) | 25µM | i | i | i | i | i
CN(C(=O)CNC(=O)c1ccccc1OCC(=O)Nc1ccc(Br)cc1)c1ccccc1 | i | nt | nt | nt | nt | nt
CCOc1ccc(-c2nc(CSCC(=O)N3CCN(c4cccc(C(F)(F)F)c4)CC3)c(C)o2)cc1 | 22µM | i | i | nt | nt | i
CN(C(=O)CNC(=O)c1ccccc1OCC(=O)Nc1ccc(I)cc1)c1ccccc1 | i | nt | nt | nt | nt | nt
CC(C)(C)C(=O)OCOC(=O)C1N2C(=O)CC2S(=O)(=O)C1(C)C (configuration not stated) | nt | nt | i | nt | nt | nt
Cc1ncc2c(c1CNC(=O)/C=C/c1cccs1)CCN(C(=O)C1CCCO1)C2 (configuration not stated) | nt | nt | i | nt | nt | nt
CCCCNS(=O)(=O)CC1NCc2ccc(C)cc21 (configuration not stated) | i | nt | nt | nt | nt | nt
Cc1c(Cl)cccc1Nc1nc(N)nc(CSc2nc3ccccc3s2)n1 | ? | i | i | i | i | 16µM
COc1cccc(CNc2ccc(S(N)(=O)=O)cc2)c1OCc1ccccc1F | i | i | i | i | i | i
O=C(NCC1CCCO1)c1ccc(COc2ccc(Cl)cc2)cc1 (configuration not stated) | i | i | i | i | i | i
SMILES | FUS suppressor | Abeta rescue | GRP78 ERSR act | aSyn yeast inh | MBNL1 CUG block | TDP-43 yeast inh
Cc1cc(=O)[nH]c(SCC(=O)Nc2cccc(Cl)c2F)n1 | i | nt | nt | nt | nt | nt
O=C(Cc1ccc(OCCC2CCCCC2)cc1)NO | nt | nt | i | 5.62µM | nt | nt
O=C(Cc1ccc(F)cc1)OCN1C(=O)c2ccccc2C1=O | i | i | i | i | i | ?
Cc1nc2scc(C)n2c(=O)c1S(=O)(=O)Nc1ccc(N2CCN(S(C)(=O)=O)CC2)cc1 | i | ? | i | ? | i | 16µM
Fc1ccccc1Nc1ncnc2c1nnn2Cc1ccccc1 | i | ? | i | i | i | 11.2µM
COc1ccc(-c2coc3c(C(=O)Nc4cccc(C(C)=O)c4)cccc23)c(C)c1 | i | i | i | i | nt | i
COc1ccc(CNCC(O)COc2ccc3[nH]c(=O)ccc3c2)cc1OC (configuration not stated) | nt | nt | i | nt | nt | nt
COC(=O)[C@@H](NC(=O)C1CCCN(c2nc(C)c3ccc(C)cc3n2)C1)C(C)C (some centres not stated) | nt | nt | i | nt | nt | nt
COC(=O)c1ccc(N2C(=O)CC(N(C)Cc3ccccc3)C2=O)cc1 (configuration not stated) | i | i | i | i | i | 7.1µM
O=[N+]([O-])c1cc(S(=O)(=O)Nc2ccccc2)ccc1Nc1ccccc1 | i | ? | i | i | nt | 12.6µM
O=C1NC(c2ccccc2)=C(c2nc3ccccc3s2)C(c2ccc(O)cc2)N1 (configuration not stated) | 35.5µM | i | i | i | i | i
CCN1C(=O)C(CC(=O)Nc2ccc(F)cc2)N(Cc2ccco2)C1=S (configuration not stated) | i | i | i | i | i | i
Nc1nc(SCc2ccc(F)cc2)ns1 | i | ? | i | i | nt | 13µM
O=[N+]([O-])c1ccc(Nc2cccc(F)c2)nc1 | i | i | i | i | ? | 13µM
CCOC(=O)C1=NNC(C(=O)c2ccc(C)cc2)C1c1ccc(OC)cc1 (configuration not stated) | i | i | i | i | i | 20µM
Cc1cccc(NC(=O)c2cccc(S(=O)(=O)N(C)C3CCCCC3)c2)n1 | i | i | i | i | nt | 20µM
Clc1cccc2sc(N3CCOCC3)nc12 | i | i | i | i | nt | i
COc1ccc(N2CCN(c3ncnc4scc(-c5ccc(C)cc5)c34)CC2)cc1 | i | i | i | i | i | ?
C/C(=N\Nc1ccc(C(=O)O)cc1)c1ccc(Br)cc1 | i | i | i | i | i | 10µM
COc1ccc(CN2CCC3(CCC(CNC(=O)C4CCCO4)O3)CC2)c(C)c1C (configuration not stated) | nt | nt | i | nt | nt | nt
CC(C)NC(=O)N1CC(c2ccccc2)C(c2ccc(Cl)cc2)=N1 (configuration not stated) | i | i | i | i | i | i
O=C(OC12CCCN(C1)/C(=C/c1cccc(Cl)c1)C2)c1ccno1 (configuration not stated) | i | nt | nt | nt | nt | nt
O=C1CC(SCc2nc3ccccc3[nH]2)C(=O)N1c1ccc(F)c(Cl)c1 (configuration not stated) | i | i | i | nt | i | 13µM
Clc1ccc(Nc2nc(C3CC3)cs2)cc1 | i | i | i | i | i | 14µM
CCc1cc(SC#N)cc(C)c1N | i | i | i | i | i | 18µM

Screening results deposited in PubChem by National Center for Advancing Translational Sciences (NCATS).
